Reference: the supplement of paper PMC11732987, “Enantioselective OTUD7B fragment discovery through chemoproteomics screening and high-throughput optimisation” (Communications Chemistry, 2025)

Tests used:
Test in all cases: log2 ratio of Biotin-Ahx-Ub-VS probe labelling (fragment/DMSO); higher = less target engagement (more negative = stronger competition), active = hit call of the paper (q ≤ 0.05, log2 ratio ≤ -1)
Conditions in all cases: compound concentration: 200 uM; treatment time: 3 h
[1] = target: USP34 (UniProt Q70CQ2)
Procedure, shortened: (§1)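 HEK293T lysate (495 µg per sample, in Tris/CHAPS/IGEPAL buffer with protease inhibitors) was treated in triplicate with fragment at 200 µM or with DMSO for 3 h. It was then treated with Biotin-Ahx-Ub-VS (0.5 µM final) for 1 h. Labelled DUBs were NeutrAvidin-enriched, digested with LysC and trypsin, and run by diaPASEF LC-MS/MS. Spectronaut label-free quantities were global-median-normalised. Values are average log2 ratios fragment/DMSO by unpaired t-test, using proteins with ≥2 unique peptides.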

[2] = target: T1, USP36 (UniProt Q9P275)
T1 sequence (whole entry): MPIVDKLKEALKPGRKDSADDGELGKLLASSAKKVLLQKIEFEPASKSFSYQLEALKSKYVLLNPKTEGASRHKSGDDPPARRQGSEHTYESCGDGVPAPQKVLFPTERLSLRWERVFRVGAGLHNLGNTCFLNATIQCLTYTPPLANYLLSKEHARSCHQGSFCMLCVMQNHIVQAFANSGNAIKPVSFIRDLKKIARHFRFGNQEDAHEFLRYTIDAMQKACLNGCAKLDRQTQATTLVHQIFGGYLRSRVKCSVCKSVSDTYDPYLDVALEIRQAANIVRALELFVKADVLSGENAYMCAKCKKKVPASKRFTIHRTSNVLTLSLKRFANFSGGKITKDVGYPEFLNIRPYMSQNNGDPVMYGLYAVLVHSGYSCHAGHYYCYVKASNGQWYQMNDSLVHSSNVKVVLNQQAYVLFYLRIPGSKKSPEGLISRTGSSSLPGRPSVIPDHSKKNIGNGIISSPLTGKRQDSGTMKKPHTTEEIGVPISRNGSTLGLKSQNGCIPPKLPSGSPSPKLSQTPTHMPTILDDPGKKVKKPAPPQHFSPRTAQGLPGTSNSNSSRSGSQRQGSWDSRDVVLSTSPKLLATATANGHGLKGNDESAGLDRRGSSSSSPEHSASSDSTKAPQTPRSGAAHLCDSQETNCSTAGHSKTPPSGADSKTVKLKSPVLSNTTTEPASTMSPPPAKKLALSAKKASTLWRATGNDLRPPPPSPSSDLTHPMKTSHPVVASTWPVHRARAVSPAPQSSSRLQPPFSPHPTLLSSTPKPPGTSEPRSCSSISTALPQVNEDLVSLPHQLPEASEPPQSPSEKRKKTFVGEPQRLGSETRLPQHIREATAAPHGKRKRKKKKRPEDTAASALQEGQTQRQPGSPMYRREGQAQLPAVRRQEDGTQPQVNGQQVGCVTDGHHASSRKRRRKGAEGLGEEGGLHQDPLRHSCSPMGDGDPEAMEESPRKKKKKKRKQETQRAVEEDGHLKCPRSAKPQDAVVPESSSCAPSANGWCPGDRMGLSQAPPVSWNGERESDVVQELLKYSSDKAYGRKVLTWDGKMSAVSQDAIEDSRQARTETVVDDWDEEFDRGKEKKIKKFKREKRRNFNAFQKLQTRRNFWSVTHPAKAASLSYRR
Procedure, shortened: as §1

[3] = target: T2, USP38 (UniProt Q8NB14)
T2 sequence (whole entry): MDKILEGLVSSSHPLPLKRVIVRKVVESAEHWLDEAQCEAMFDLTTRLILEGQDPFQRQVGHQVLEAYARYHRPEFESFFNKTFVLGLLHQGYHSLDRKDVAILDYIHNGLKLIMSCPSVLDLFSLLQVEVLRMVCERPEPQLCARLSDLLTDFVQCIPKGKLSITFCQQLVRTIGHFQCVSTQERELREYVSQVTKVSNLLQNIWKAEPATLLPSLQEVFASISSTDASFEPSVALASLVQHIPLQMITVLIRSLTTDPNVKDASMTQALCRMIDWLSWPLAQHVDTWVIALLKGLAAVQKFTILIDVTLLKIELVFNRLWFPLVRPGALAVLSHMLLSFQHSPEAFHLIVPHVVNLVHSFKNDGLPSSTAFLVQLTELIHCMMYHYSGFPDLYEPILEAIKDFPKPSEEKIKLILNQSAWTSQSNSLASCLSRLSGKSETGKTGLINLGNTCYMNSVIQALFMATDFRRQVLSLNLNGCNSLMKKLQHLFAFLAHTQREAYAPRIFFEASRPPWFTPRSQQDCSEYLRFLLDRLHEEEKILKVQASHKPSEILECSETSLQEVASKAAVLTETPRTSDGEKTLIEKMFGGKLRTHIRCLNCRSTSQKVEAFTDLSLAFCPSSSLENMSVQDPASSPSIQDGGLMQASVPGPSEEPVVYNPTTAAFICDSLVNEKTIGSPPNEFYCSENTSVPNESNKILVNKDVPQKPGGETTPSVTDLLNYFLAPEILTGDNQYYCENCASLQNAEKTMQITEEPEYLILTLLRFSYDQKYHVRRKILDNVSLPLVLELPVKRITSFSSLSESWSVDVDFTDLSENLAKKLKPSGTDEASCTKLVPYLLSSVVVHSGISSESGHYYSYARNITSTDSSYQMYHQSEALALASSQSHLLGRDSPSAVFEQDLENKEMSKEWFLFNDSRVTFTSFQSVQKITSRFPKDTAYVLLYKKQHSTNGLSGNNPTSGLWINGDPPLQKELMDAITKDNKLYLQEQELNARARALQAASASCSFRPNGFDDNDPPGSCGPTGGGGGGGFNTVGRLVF
Procedure, shortened: as §1

[4] = target: T3, USP39 (UniProt Q53GS9)
T3 sequence (whole entry): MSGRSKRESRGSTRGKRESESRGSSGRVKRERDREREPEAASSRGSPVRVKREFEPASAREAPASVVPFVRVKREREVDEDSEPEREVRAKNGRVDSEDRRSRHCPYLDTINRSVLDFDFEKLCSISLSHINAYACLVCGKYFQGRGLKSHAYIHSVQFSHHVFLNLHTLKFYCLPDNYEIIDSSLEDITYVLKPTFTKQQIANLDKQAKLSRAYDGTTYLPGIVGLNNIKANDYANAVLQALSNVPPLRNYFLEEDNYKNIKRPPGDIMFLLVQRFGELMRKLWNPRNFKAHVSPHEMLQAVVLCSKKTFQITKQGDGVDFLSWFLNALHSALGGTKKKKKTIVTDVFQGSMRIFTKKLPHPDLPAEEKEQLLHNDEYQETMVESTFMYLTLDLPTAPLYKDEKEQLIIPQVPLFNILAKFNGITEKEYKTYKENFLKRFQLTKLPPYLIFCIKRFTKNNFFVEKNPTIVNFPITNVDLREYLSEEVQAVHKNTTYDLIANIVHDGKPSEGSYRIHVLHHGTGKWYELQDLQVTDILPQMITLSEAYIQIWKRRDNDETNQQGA
Procedure, shortened: as §1

[5] = target: T4, USP4 (UniProt Q13107)
T4 sequence (whole entry): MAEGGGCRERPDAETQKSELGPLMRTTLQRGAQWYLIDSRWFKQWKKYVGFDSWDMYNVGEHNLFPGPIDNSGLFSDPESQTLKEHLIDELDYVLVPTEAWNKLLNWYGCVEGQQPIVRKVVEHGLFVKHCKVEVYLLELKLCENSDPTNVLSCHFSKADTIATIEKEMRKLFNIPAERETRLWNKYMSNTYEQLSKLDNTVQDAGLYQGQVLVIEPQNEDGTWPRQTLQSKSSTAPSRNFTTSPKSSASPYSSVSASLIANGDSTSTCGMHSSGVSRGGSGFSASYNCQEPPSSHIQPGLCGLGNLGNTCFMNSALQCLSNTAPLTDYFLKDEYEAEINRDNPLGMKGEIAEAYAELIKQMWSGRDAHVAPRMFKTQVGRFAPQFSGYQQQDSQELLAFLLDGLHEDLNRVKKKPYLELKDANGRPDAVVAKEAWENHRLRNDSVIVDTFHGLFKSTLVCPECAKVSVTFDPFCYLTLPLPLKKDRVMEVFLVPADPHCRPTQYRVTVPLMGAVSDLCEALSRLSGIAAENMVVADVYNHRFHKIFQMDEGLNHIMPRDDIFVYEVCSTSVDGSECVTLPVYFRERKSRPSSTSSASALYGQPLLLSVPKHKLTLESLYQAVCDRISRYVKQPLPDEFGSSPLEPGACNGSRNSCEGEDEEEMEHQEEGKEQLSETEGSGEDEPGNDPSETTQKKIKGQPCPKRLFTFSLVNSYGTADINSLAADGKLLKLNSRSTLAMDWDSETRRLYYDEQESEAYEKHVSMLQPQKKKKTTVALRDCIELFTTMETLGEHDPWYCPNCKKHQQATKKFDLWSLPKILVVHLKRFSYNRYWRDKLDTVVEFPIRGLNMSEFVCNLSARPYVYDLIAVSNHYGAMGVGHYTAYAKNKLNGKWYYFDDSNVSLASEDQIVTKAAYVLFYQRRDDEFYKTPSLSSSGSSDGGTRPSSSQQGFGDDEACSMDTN
Procedure, shortened: as §1

Measured: log2 ratio of Biotin-Ahx-Ub-VS probe labelling

USP34, sequence (Q70CQ2 whole entry, the tested form may be a part): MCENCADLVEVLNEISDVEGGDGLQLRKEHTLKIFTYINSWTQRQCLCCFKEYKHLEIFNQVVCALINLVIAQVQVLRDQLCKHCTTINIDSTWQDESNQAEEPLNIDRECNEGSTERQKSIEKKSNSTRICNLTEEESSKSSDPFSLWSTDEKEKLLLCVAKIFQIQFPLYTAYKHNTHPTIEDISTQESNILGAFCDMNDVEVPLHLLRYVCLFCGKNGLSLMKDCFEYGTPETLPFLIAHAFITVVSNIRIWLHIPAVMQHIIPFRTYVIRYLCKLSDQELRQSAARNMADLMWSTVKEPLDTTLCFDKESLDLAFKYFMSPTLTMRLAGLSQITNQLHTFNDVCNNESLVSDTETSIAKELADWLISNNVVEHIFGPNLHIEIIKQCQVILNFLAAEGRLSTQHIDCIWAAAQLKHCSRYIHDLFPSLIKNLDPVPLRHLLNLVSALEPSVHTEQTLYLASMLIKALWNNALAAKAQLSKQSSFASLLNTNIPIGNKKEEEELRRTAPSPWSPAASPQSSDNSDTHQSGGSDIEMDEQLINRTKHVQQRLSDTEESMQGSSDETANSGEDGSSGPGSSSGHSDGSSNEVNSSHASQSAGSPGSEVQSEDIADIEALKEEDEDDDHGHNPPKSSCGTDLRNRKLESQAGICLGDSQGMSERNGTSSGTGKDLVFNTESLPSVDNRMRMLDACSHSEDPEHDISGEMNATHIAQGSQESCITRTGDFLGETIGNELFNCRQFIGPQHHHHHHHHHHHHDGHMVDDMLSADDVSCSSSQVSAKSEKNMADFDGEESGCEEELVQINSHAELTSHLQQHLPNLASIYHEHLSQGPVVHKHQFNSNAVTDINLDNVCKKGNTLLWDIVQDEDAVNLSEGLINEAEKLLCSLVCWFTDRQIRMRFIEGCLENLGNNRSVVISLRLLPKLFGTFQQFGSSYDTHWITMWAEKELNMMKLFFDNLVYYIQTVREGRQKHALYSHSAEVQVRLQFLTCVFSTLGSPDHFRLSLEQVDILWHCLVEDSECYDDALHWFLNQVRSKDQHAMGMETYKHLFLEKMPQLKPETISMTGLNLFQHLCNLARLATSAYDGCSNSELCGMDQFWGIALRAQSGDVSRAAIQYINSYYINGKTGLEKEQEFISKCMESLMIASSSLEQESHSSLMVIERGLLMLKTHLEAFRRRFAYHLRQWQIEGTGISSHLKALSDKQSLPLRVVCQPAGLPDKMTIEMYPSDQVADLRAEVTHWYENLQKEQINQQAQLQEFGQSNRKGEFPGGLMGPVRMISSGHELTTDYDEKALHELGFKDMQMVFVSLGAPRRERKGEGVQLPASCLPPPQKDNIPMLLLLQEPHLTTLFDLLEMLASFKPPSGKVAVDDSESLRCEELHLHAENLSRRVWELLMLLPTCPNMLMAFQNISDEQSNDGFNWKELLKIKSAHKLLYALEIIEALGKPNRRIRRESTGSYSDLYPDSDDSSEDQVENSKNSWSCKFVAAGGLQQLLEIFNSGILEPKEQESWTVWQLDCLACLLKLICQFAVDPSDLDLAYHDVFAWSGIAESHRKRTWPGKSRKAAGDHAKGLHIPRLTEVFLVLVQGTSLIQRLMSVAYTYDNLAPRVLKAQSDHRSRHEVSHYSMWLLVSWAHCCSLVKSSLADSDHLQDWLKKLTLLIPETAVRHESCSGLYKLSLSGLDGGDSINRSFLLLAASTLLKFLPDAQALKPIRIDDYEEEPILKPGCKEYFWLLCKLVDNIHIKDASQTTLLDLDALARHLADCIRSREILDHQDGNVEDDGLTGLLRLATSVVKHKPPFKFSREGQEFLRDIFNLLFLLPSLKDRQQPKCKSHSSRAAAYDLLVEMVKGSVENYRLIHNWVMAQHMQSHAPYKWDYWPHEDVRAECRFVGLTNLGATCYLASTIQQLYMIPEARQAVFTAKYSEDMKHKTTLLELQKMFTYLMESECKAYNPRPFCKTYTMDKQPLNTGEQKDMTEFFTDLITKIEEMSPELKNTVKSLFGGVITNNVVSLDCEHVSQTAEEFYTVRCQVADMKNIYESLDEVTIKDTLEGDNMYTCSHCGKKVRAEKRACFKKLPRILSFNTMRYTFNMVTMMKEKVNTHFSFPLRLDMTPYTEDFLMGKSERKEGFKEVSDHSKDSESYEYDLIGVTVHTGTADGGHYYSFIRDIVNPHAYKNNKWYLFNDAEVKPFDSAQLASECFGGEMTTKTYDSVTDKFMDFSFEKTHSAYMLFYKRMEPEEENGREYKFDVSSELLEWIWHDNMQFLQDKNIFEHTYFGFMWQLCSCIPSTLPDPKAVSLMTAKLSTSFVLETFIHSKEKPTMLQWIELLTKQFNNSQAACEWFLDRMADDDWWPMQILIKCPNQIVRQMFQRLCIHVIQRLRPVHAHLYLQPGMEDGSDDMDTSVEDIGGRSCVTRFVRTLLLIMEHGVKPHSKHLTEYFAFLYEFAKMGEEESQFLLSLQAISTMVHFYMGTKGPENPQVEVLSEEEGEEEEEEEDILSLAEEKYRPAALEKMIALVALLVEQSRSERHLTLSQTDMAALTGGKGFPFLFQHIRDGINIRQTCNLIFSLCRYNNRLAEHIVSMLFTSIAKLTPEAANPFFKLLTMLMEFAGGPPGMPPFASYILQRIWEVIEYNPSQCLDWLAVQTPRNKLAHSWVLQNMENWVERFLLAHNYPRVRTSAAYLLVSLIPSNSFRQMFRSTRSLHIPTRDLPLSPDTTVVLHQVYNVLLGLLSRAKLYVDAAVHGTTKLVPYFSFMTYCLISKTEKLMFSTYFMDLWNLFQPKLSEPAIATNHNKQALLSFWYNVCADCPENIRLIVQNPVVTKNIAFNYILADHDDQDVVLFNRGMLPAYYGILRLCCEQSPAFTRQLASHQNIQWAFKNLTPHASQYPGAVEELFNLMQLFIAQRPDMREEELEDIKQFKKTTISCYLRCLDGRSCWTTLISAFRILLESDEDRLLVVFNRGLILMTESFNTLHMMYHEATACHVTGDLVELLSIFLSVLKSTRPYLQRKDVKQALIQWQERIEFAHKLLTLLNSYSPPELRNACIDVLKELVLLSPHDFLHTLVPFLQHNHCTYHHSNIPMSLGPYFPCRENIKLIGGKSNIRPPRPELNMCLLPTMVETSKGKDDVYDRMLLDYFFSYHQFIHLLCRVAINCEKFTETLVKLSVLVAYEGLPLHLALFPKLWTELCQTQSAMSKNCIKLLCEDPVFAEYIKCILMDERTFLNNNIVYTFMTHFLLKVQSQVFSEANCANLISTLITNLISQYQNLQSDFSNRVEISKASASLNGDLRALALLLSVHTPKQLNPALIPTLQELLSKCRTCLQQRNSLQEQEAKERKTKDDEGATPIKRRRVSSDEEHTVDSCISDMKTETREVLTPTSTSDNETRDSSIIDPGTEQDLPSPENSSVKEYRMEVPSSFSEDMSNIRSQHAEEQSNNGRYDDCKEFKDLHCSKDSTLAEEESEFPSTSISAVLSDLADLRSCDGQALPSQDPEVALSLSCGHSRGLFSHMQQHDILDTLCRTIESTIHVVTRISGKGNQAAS

Cl.Cn1ncc2c1CC(NC(=O)CCl)CC2 (stereo not given)
inactive: [1] 0.0665 | [2] -0.0622 | [3] 0.034 | [4] -0.0219 | [5] 0.0879
